Results reported in publication PMC12820563, “FoxP3 forms a head-to-head dimer in vivo and stabilizes its multimerization on adjacent microsatellites”.
In all, about 16,000 sequences were measured (“rpm ratio (pull-down/input)”: median about 0.94, highest 2% from about 1.7 on). The sample holds the highest values, similar sequences and a random draw of the others, so the mix is not that of the screen.

Target: T1, MBP-FoxP1dN (Mus musculus, UniProt P58462 326-579)
T1 sequence: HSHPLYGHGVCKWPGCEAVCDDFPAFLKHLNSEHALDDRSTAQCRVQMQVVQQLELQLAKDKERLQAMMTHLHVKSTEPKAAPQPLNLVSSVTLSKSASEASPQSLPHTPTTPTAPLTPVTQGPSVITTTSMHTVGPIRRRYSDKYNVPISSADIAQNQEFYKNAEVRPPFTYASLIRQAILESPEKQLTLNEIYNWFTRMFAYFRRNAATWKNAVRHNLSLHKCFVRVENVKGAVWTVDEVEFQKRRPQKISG
Test: PD-seq (MBP pull-down with sequencing); 20 mM Tris-HCl pH 7.5, 100 mM NaCl, 1.5 mM MgCl2, 0.4 uM protein, 0.1 uM dsDNA library, 30 min, room temperature, amylose pull-down; high values mean tight binding
Settings: protein: recombinant; tags: His6-MBP; chain copies: 2; dsDNA, one strand shown
Procedure, shortened: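 In Tris pH 7.5 buffer with NaCl and MgCl2, 0.4 µM His6-MBP-tagged mouse FoxP3 or FoxP1 fragment lacking the N-terminus, from E. coli, met 0.1 µM Klenow-filled double-stranded degenerate DNA library for 30 min at room temperature. Three washes on amylose resin followed capture of the complexes, then proteinase K release of DNA, PCR barcoding and Illumina sequencing. Binding is taken as pooled-replicate reads-per-million enrichment of pull-down relative to input.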

Sequence | binding signal
GATGATTGTTCTCCCAGCTGATGAATTCTGTTGTTCGAGTAAACAAATTTTCCTAATCTTTCTGTTCAAGCGCCATCTAC | 2.6 RPM ratio (pull-down/input)
GATGATTGTTCTCCCAGCTGATGAATTAAAACAATCGAGTAAACAAATTTTCCTAATCTTTCTGTTCAAGCGCCATCTAC | 2 RPM ratio (pull-down/input)
GATGATTGTTCTCCCAGCTGATGAATTTTTATTATCGAGTAAACAAATTTTCCTAATCTTTCTGTTCAAGCGCCATCTAC | 2.02 RPM ratio (pull-down/input)
GATGATTGTTCTCCCAGCTGATGAATTTTGTTTATCGAGTAAACAAATTTTCCTAATCTTTCTGTTCAAGCGCCATCTAC | 2.61 RPM ratio (pull-down/input)
GATGATTGTTCTCCCAGCTGATGAATTAAAAGTCTCGAGTAAACAAATTTTCCTAATCTTTCTGTTCAAGCGCCATCTAC | 0.816 RPM ratio (pull-down/input)
GATGATTGTTCTCCCAGCTGATGAATTCAACTAGTCGAGTAAACAAATTTTCCTAATCTTTCTGTTCAAGCGCCATCTAC | 0.877 RPM ratio (pull-down/input)
GATGATTGTTCTCCCAGCTGATGAATTATGAATATCGAGTAAACAAATTTTCCTAATCTTTCTGTTCAAGCGCCATCTAC | 1.07 RPM ratio (pull-down/input)
GATGATTGTTCTCCCAGCTGATGAATTTCTTTGGTCGAGTAAACAAATTTTCCTAATCTTTCTGTTCAAGCGCCATCTAC | 0.881 RPM ratio (pull-down/input)
GATGATTGTTCTCCCAGCTGATGAATTTCCAATATCGAGTAAACAAATTTTCCTAATCTTTCTGTTCAAGCGCCATCTAC | 1.02 RPM ratio (pull-down/input)
GATGATTGTTCTCCCAGCTGATGAATTTACAATATCGAGTAAACAAATTTTCCTAATCTTTCTGTTCAAGCGCCATCTAC | 1.63 RPM ratio (pull-down/input)
GATGATTGTTCTCCCAGCTGATGAATTCACCGCCTCGAGTAAACAAATTTTCCTAATCTTTCTGTTCAAGCGCCATCTAC | 0.899 RPM ratio (pull-down/input)
GATGATTGTTCTCCCAGCTGATGAATTCCTTAGATCGAGTAAACAAATTTTCCTAATCTTTCTGTTCAAGCGCCATCTAC | 0.924 RPM ratio (pull-down/input)
GATGATTGTTCTCCCAGCTGATGAATTTATGTTATCGAGTAAACAAATTTTCCTAATCTTTCTGTTCAAGCGCCATCTAC | 2.22 RPM ratio (pull-down/input)
GATGATTGTTCTCCCAGCTGATGAATTCGTGTATTCGAGTAAACAAATTTTCCTAATCTTTCTGTTCAAGCGCCATCTAC | 1.35 RPM ratio (pull-down/input)
GATGATTGTTCTCCCAGCTGATGAATTATTGTGGTCGAGTAAACAAATTTTCCTAATCTTTCTGTTCAAGCGCCATCTAC | 1.51 RPM ratio (pull-down/input)
GATGATTGTTCTCCCAGCTGATGAATTCCCTTTCTCGAGTAAACAAATTTTCCTAATCTTTCTGTTCAAGCGCCATCTAC | 0.783 RPM ratio (pull-down/input)

Sequence | binding signal
GATGATTGTTCTCCCAGCTGATGAATTAGACGTATCGAGTAAACAAATTTTCCTAATCTTTCTGTTCAAGCGCCATCTAC | 1.02 RPM ratio (pull-down/input)
GATGATTGTTCTCCCAGCTGATGAATTGCGGCAGTCGAGTAAACAAATTTTCCTAATCTTTCTGTTCAAGCGCCATCTAC | 0.919 RPM ratio (pull-down/input)
GATGATTGTTCTCCCAGCTGATGAATTTTTTTGTTCGAGTAAACAAATTTTCCTAATCTTTCTGTTCAAGCGCCATCTAC | 0.971 RPM ratio (pull-down/input)
GATGATTGTTCTCCCAGCTGATGAATTATGTATCTCGAGTAAACAAATTTTCCTAATCTTTCTGTTCAAGCGCCATCTAC | 1.45 RPM ratio (pull-down/input)
GATGATTGTTCTCCCAGCTGATGAATTTACCAAATCGAGTAAACAAATTTTCCTAATCTTTCTGTTCAAGCGCCATCTAC | 1.65 RPM ratio (pull-down/input)
GATGATTGTTCTCCCAGCTGATGAATTATGTGTATCGAGTAAACAAATTTTCCTAATCTTTCTGTTCAAGCGCCATCTAC | 1.92 RPM ratio (pull-down/input)
GATGATTGTTCTCCCAGCTGATGAATTCCTTCTCTCGAGTAAACAAATTTTCCTAATCTTTCTGTTCAAGCGCCATCTAC | 0.736 RPM ratio (pull-down/input)
GATGATTGTTCTCCCAGCTGATGAATTTTTCTATTCGAGTAAACAAATTTTCCTAATCTTTCTGTTCAAGCGCCATCTAC | 0.984 RPM ratio (pull-down/input)
GATGATTGTTCTCCCAGCTGATGAATTACCTACCTCGAGTAAACAAATTTTCCTAATCTTTCTGTTCAAGCGCCATCTAC | 0.913 RPM ratio (pull-down/input)
GATGATTGTTCTCCCAGCTGATGAATTTATTACGTCGAGTAAACAAATTTTCCTAATCTTTCTGTTCAAGCGCCATCTAC | 1.11 RPM ratio (pull-down/input)
GATGATTGTTCTCCCAGCTGATGAATTGTATATATCGAGTAAACAAATTTTCCTAATCTTTCTGTTCAAGCGCCATCTAC | 1.6 RPM ratio (pull-down/input)
GATGATTGTTCTCCCAGCTGATGAATTTATCCCTTCGAGTAAACAAATTTTCCTAATCTTTCTGTTCAAGCGCCATCTAC | 1.05 RPM ratio (pull-down/input)
GATGATTGTTCTCCCAGCTGATGAATTTGACGAATCGAGTAAACAAATTTTCCTAATCTTTCTGTTCAAGCGCCATCTAC | 0.846 RPM ratio (pull-down/input)
GATGATTGTTCTCCCAGCTGATGAATTGTTTTCATCGAGTAAACAAATTTTCCTAATCTTTCTGTTCAAGCGCCATCTAC | 1.96 RPM ratio (pull-down/input)
GATGATTGTTCTCCCAGCTGATGAATTACGGCCTTCGAGTAAACAAATTTTCCTAATCTTTCTGTTCAAGCGCCATCTAC | 0.977 RPM ratio (pull-down/input)
GATGATTGTTCTCCCAGCTGATGAATTTGACTATTCGAGTAAACAAATTTTCCTAATCTTTCTGTTCAAGCGCCATCTAC | 0.903 RPM ratio (pull-down/input)
